These results are taken from PubChem BioAssay (NCATS).

Inconclusive results are not listed. A number with no mark means an inactive call. Active and inactive are the calls of the source. The call rests on the fitted dose curve; in most records, active means well fitted inhibition curve with a large enough effect; inconclusive means small, poorly fitted or top-dose-only effect; inactive means no such curve, though single readings can be large or run the other way.
On the % scale 0 is the no-effect control and ±100 the full control effect.

The assay is described as follows: Primary qHTS for inhibitors of nuclear receptor binding SET domain protein 2 (NSD2) in an RCH-ACV wild type WT cells (2C) (AID 1645877). Further: nearly all actives have a fitted effect of over 70% in size. Particulars: RCH-ACV (leukaemia line) NSD2 WT (2C) viability, CellTiter-Glo, 72 h; series mostly up to 44.9 µM; activity change, negative = cell killing: at the top concentration.
With `Nc1c2c(nc3c1CCC3)CCCC2`, the “activity change, negative = cell killing” value was -7.35%.

As to `Cc1cc(NC(=O)C2=C(O)c3ccccc3S(=O)(=O)N2C)no1`, the “activity change, negative = cell killing” value is 4.23%. As for `NC(N)=NS(=O)(=O)c1ccc(N)cc1`, the molecule was classed as inactive.

As for `CC(CN(C)C)C(C)(O)Cc1ccc(Cl)cc1` (stereo not given), the “activity change, negative = cell killing” value was -11.3%. For the molecule `COc1ccccc1OCC(O)CO` (stereo not given), the molecule was classed as inactive. For the molecule `OCCN1C[C@H](O)[C@@H](O)[C@H](O)[C@H]1CO`, the Potency entry was “inactive”. Regarding `Cc1ncc(CO)c(CN)c1O`, the “activity change, negative = cell killing” value is 3.03%. Take `CN[C@@H]1[C@H](O)[C@H](NC)[C@H]2O[C@@]3(O)C(=O)C[C@@H](C)O[C@H]3O[C@@H]2[C@H]1O`: the molecule was classed as inactive. Same read-out and setting: under `C=CCNC(N)=S` stands “inactive”. Consider `Cc1cc(C)nc(NS(=O)(=O)c2ccc(N)cc2)n1`, for which the “activity change, negative = cell killing” value was -4.43%.

With `CC1CC(OC(=O)c2ccccc2O)CC(C)(C)C1` (stereo not given), the “activity change, negative = cell killing” value is 7.66%.

Consider `Cc1cc(-n2nc3ccc(Cl)cc3n2)c(O)c(C(C)(C)C)c1`, for which the outcome was inactive. On to `C[C@@H]1CCC[C@H](C)N1`, for which the “activity change, negative = cell killing” value is 4.12%.

Consider `CCCCCCCCCCOc1cc2c(=O)c(C(=O)OCC)c[nH]c2cc1OCC`, for which the activity change, negative = cell killing is 4.45% [at 4.96 µM]. For `Nc1ccc(S(=O)(=O)c2ccc(N)cc2)cc1`, the “activity change, negative = cell killing” value is 6.02%. `CCOC(=O)OC(C)OC(=O)[C@@H]1N2C(=O)[C@@H](NC(=O)[C@H](N)c3ccccc3)[C@H]2SC1(C)C` (stereo not given in full): the “activity change, negative = cell killing” value was -15.1%. For `Cc1cccc(C(=O)O)c1O`, the “activity change, negative = cell killing” value is -0.624%.

On to `Cc1ccc(S(=O)(=O)NC(=O)NC2CCCCCCC2)cc1`, for which the molecule was called inactive.

On to `O[C@@H]1CO[C@H]2[C@@H]1OC[C@@H]2O`, for which the call was inactive. For the molecule `CC(C)(C)C(=O)OCOC(=O)[C@@H]1N2C(=O)[C@@H](NC(=O)[C@H](N)c3ccccc3)[C@H]2SC1(C)C`, the molecule was called inactive.
